SW480 rereplic – induces DNA re-replication in SW480 colon adenocarcinoma cells. Potency, µM (titrated, usually from 46.1 µM), for the others: at the top dose re-replication activation, usual class: activators. SW480 DNA re-replication, Hoechst DNA content imaging, 48 h. 340,000 tested, 1.8% active. AID 624297; also: % of control where 0% means no effect; nearly all actives have a fitted effect of over 55% in size
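Readout is total intensity of Hoechst-stained nuclei, excited at 405 nm and collected at 500-530 nm. Compound treatment lasted 48 hr at 37 C in 5% CO2 before staining.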
HT1080-NT tox – kills 2HG-producing HT-1080-NT fibrosarcoma cells; HT-1080-NT fibrosarcoma viability, CellTiter-Glo ATP luminescence, 48 h; Potency, µM (series often up to 46.1 µM), without a hit: at the highest dose activity, negative = less viability, usual class: cytotoxic; 360,000 tested, 1.6% active; AID 686970;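 also: NT is the 2HG producing partner of a matched IDH1 knockdown line; 0% = DMSO-treated cells and -100% = media-only wells without cells; nearly all actives have a fitted effect of over 55% in size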
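Luminescent CellTiter-Glo readout after 48 hours of compound exposure at 37 degrees C defined viability of HT-1080-NT cells. Activity was normalized to DMSO wells and cell-free media wells; concentration-response curves were fitted and assigned curve classes.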
MCF10A rereplic – inducers of DNA re-replication in MCF 10A breast cells; MCF 10A DNA re-replication, Hoechst nuclear intensity, 48 h; Potency, µM (doses to about 46.1 µM), without a hit: at the highest dose activity, positive = re-replication, hits mostly activators; 350,000 tested, 2.9% active; also: % of control where 0% means no effect; nearly all actives have a fitted effect of over 50% in size
KB-3-1 cytotox – KB-3-1 parental cell cytotoxicity; KB-3-1 viability, CellTiter-Glo ATP luminescence, 72 h; Potency, µM (titrated, usually from 46.1 µM), usual class: cytotoxic; 400,000 tested, 1.4% active; also: % is scaled to controls: 0 for no effect and ±100 for the full control effect; nearly all actives have a fitted effect of over 60% in size
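KB-3-1 parental drug-naive adenocarcinoma cells in DMEM/10% FBS, incubated 72 h at 37 C with pin-transferred compounds across a concentration series. Viability by CellTiter-Glo luminescence; concentration-response curves fitted after normalization.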
KB-V1 MDR tox – kills drug-selected multidrug resistant KB-V1 cells. Potency, µM (highest dose often 46.1 µM), actives largely listed as cytotoxic. KB-V1 MDR cells viability, CellTiter-Glo, 72 h. 400,000 tested, 3.4% active; also: % is scaled to controls: 0 for no effect and ±100 for the full control effect; nearly all actives have a fitted effect of over 60% in size
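Readout: CellTiter-Glo luminescence, 10 min after addition. Cells: KB-V1 MDR subline, 72 h at 37 degrees C with compound. Analysis: corrected, normalized data fitted to concentration-effect curves.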
HT1080 IDH1KD tx – kills HT-1080 cells with IDH1 knockdown | HT-1080 IDH1 knockdown viability, ATP luminescence, 48 h | 360,000 tested, 2% active | Potency, µM (highest dose often 46.1 µM), for the others: at the top dose activity, negative = toxicity, actives largely listed as cytotoxic;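 also: 0% = DMSO wells and -100% = cell-free medium wells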
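Viability of IDH1-knockdown HT-1080 fibrosarcoma cells was assessed by CellTiter-Glo after 48 h at 37 °C with titrated compound; concentration-effect curves were classified by fit quality and response size.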
Starred values were filed as active, the others as inactive; i = inactive; ? = inconclusive; · = not tested or not shown; [ ] = remark or other dose. An excerpt weighted towards active compounds, which were near 8% of everything screened. Calls follow the shape of the dose curve; as a rule, active = well fitted curve in the direction sought with a large enough effect; inconclusive = small, poorly fitted or top-dose-only effect, or another doubt; inactive = no such curve, though single readings can be large; an effect the other way counts as inactive or inconclusive. Potency is read from the fitted curve at half-maximal effect.

SMILES	SW480 rereplic	HT1080-NT tox	MCF10A rereplic	KB-3-1 cytotox	KB-V1 MDR tox	HT1080 IDH1KD tx
c1ccc(CNc2ncnc3c2ncn3C2CCCCO2)cc1 (centres undefined)	29%	·	16µM*	i	i	·
CCCCNCc1cc(Br)c(OCc2cccs2)c(OC)c1	4%	?	3%	?	?	21µM*
Cc1ccc(OCC(=O)NCC(c2ccc(Cl)cc2)N2CCCCC2)cc1 (centres undefined)	·	·	·	i	i	·
COc1ccc(-c2ccc(SCC(=O)c3cccs3)nn2)cc1	-8%	-10%	-1%	?	16µM*	-20%
CCOc1ccccc1NC(=O)CSC1=C(C#N)C(c2ccco2)C(C(=O)Nc2nc3ccccc3s2)=C(C)N1 (centres undefined)	3.7µM*	-5%	?	i	i	0%
C=C1C(=O)O[C@@H]2[C@H]1CC[C@H](C)[C@]1(O)CCC(=O)[C@@]21C	?	?	23µM*	?	i	?
CCCOc1ccc(C2=NC(c3ccc(F)cc3)=Nc3ccc(OC)cc3N2)cc1	·	·	·	i	i	·
CCCNC(=O)CSc1nc2nc(C)c(Cc3ccccc3Cl)c(C)n2n1	·	·	·	i	i	·
COC(=O)c1c(SC)nc2ccccc2c1OCc1ccc(C)cc1	·	·	·	i	i	·
Cc1ccc(NC(=O)c2oc3ccc(S(=O)(=O)N4CCCCCC4)cc3c2C)cc1Cl	·	·	·	i	i	·
CN(C)c1ccc(NC(=O)c2cn(-c3ccccc3)nc2-c2cccs2)cc1	0%	0%	18%	i	?	-5%
Cc1ccc(NS(=O)(=O)c2cc(C(=O)Nc3cccc([N+](=O)[O-])c3)ccc2C)cc1	1%	-9%	?	i	15µM*	?
CCNc1ccc(Br)cc(C(=O)/C=C/c2ccc3c(c2)OCO3)c1=O	?	-4%	18µM*	i	i	-5%
CCCCc1c(-c2ccccc2OC)ncn1CCc1ccc(OC)cc1	·	16µM*	·	?	9.2µM*	?
CCOc1ccc(C(=O)CCN2CCCCCC2)cc1	?	?	3.3µM*	?	i	?
CC(C)n1c(N2CCN(C(=O)Nc3ccccc3)CC2)nc2ccccc21	-1%	-1%	1%	i	i	12%
CC1CN(CCS(=O)(=O)c2cc(Cl)ccc2Cl)CC(C)O1 (centres undefined)	?	?	2.9µM*	?	?	?
CCOC(=O)c1noc2nc(C)n(CC(=O)Nc3cccc(OC)c3)c(=O)c12	·	·	·	i	?	·
O=[N+]([O-])c1cccc(C=NN=C2c3ccccc3-c3ccccc32)c1	-2%	-2%	7%	i	21µM*	14%
Cc1ccc(C(=O)NCCNc2nc3cc(C)c(C)cc3cc2C)cc1	8.2µM*	-9%	8.2µM*	?	?	-21%
COc1ccc(-c2ccc3ccccc3n2)cc1	-9%	-14%	-5%	i	i	-11%
CC(C)(C)NC(=O)NC(=O)CN1CCN(c2ccccc2)CC1	-4%	6%	-17%	i	i	6%
CN(C)CCOC1c2ccccc2CCc2ccc3ccccc3c21 (centres undefined)	8%	21µM*	10%	i	?	16µM*
CCOC(=O)C1=C(C)NC(=O)NC1c1ccc(-c2ccc(Cl)cc2)o1 (centres undefined)	1%	-24%	?	?	21µM*	?
COc1ccccc1NC(=O)CSC1=Nc2ccccc2C2=NC(CCC(=O)NCc3ccco3)C(=O)N12 (centres undefined)	·	·	·	i	i	·
SMILES	SW480 rereplic	HT1080-NT tox	MCF10A rereplic	KB-3-1 cytotox	KB-V1 MDR tox	HT1080 IDH1KD tx
CC(=O)Nc1ccc(S(=O)(=O)Nc2cccc(-c3nc4cc(C)ccc4o3)c2)cc1	1%	-1%	?	18µM*	?	15%
CCOC(=O)c1ccc(S(=O)(=O)N2CC(=O)Nc3ccccc32)cc1	15µM*	-21%	?	i	i	-20%
O=C(Cn1c(=O)nc(-c2ccccc2)c2cc(Cl)ccc21)Nc1ccc(F)c(Cl)c1	·	·	·	i	i	·
Fc1cccc(/C=N/Nc2nncc3ccccc23)c1	-59%	-23%	-1%	i	i	-1%
COCc1cc(=O)[nH]c(Nc2nc3ccc(C)cc3o2)n1	?	4%	?	21µM*	?	?
CN(C)S(=O)(=O)c1ccc(Cl)c(NC(=O)CN2CCCCCC2)c1	-1%	4%	-10%	i	?	3%
CCN(CC)CCNC(=O)c1ccc2nc(CCc3ccccc3)oc2c1	·	·	·	i	i	·
COc1ccc(NC(=O)CCc2c(C)nc3c(-c4ccc(F)cc4)c(C)nn3c2C)c(OC)c1	·	·	·	i	i	·
Cc1cc(C(=O)COc2ccccc2C(N)=O)c(C)n1C	-7%	5%	2%	i	?	4%
CCCCN(Cc1ccccc1)C(=O)c1oc(=O)c2ccccc2c1-c1ccc(C)cc1	·	·	·	?	i	·
COc1ccc(OC)c(NS(=O)(=O)c2ccccc2)c1	·	·	·	i	i	·
O=C1Nc2cc(C(=O)NCCCN3CCOCC3)ccc2S/C1=C/c1ccccc1F	?	-6%	?	i	i	-16%
Cc1ccc(-n2c(=O)c3c(c4cc(C)ccc4n3C)n(CC(=O)Nc3cc(C)cc(C)c3)c2=O)cc1	·	·	·	i	i	·
CC(C)CCn1cnc2c(NCc3ccccc3)ncnc21	-3%	-1%	0%	i	16µM*	1%
Cc1ccc(O)c(-c2n[nH]c3c2C(c2ccccc2F)N(Cc2ccco2)C3=O)c1 (centres undefined)	·	·	·	i	?	·
CCOCC(=O)NC1CCc2cc(OC(=O)COCC)c(OC)c(OC)c2-c2ccc(SC)c(=O)cc21 (centres undefined)	0.082µM*	0.073µM*	?	0.0092µM*	16µM*	0.15µM*
CC(C)C(=O)Nc1cc(C(F)(F)F)ccc1N1CCOCC1	2%	-3%	-6%	i	i	1%[9.24 µM]
Cn1c(N2CCCCC2)nc2c1c(=O)n(Cc1cccc(Br)c1)c(=O)n2C	-6%	5%	6%	i	10µM*	15%
O=C(NN1C(=O)c2cc(Br)ccc2NC1c1ccccc1Cl)c1ccncc1 (centres undefined)	21µM*	2%	6%	i	i	0%

Screening results (PubChem)
